Compound activity from PubChem.
An excerpt weighted towards active compounds, which were near 1.8% of everything screened.
FPRL1 ligand: ligands of human FPRL1, also counter-screen for FPR ligands. FPRL1-expressing cells, fluorescent ligand binding inhibition, flow cytometry. 0.3% of 24,000 active. inhibition, % (no concentration beside the values). P25090;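 note: 0% = buffer alone and 100% = receptor blocker peptide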
Jurkat autofluor: autofluorescence counter-screen for VLA-4 integrin assays. Jurkat cells, compound autofluorescence, flow cytometry; stronger effect = higher value; 1 = vehicle-only cell background. fluorescence ratio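 (tested at 10 µM compound in the well)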. 0.61% of 24,000 active. AID 576;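 active = fluorescence ratio above 2.44, which is 1 plus 3 SD of all ratios; inconclusive = signal too bright to measure linearly, ratio around 10 or more; inactive = fluorescence ratio below 2.44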;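 note: green fluorescence of cells measured with 488 nm excitation and 530 nm emission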
VLA-4 allo ag: allosterically activates the human VLA-4 integrin. Jurkat cells, LDV-FITC binding, flow cytometry. 24,000 tested, under 10 active. activation, % at 10 µM (by protocol). P13612;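 active = fluorescent ligand binding to cells raised by more than 40% of the manganese-induced maximum; inconclusive = compound's own fluorescence above 85% of the ligand control signal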;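 note: 0% = ligand binding without compound and 100% = manganese-stimulated maximal binding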
Target sequence (P13612 whole entry, looked up): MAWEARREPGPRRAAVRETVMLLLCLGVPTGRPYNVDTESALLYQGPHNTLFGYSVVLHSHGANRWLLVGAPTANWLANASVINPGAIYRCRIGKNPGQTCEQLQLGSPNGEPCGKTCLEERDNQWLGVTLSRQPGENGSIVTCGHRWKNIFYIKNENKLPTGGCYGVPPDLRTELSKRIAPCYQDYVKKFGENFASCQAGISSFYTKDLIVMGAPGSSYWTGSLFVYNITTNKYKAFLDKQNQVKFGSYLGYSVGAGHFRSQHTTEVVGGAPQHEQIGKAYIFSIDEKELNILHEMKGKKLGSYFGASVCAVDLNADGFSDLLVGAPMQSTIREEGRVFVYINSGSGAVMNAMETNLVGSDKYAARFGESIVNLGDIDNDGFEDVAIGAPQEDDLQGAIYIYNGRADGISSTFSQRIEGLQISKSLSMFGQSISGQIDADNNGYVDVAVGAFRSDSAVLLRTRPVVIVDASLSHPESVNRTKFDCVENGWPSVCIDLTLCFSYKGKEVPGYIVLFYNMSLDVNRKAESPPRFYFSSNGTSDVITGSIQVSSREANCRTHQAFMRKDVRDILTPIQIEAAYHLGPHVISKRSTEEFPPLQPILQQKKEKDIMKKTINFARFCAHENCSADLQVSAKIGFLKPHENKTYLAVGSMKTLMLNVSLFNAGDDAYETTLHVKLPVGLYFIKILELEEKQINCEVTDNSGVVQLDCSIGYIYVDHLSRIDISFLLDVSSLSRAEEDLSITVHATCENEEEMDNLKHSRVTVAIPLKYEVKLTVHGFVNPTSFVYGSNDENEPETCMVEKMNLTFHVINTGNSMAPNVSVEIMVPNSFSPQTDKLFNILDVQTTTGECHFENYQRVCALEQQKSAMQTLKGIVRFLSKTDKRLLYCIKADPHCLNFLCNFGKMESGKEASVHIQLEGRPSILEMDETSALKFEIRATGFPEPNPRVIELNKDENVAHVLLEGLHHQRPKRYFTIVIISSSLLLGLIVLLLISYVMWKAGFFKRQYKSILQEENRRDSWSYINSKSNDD
FPR ligand: ligands of human FPR, also counter-screen for FPRL1 ligands; P21462; FPR-expressing cells, fluorescent ligand binding, flow cytometry; inhibition, % (test concentration not listed); 0.74% of 24,000 active; AID 440;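 note: 0% = buffer wells and 100% = receptor blocker peptide wells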
VLA-4 antagonist: inhibition of LDV-FITC ligand binding to human VLA-4 integrin. P13612. inhibition, % at 10 µM (by protocol). Jurkat cells, LDV-FITC binding with Mn2+, flow cytometry; 100% = Mn2+-driven binding gain fully reversed. 0.2% of 24,000 active;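 active = inhibition above 50%; inconclusive = compound itself fluorescent, judged against control cell fluorescence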;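 note: 0% = Mn2+ stimulated cells lacking compound and 100% = ligand binding without Mn2+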
* hit, by the source's call; ? = inconclusive; . = not tested or not shown. Cut-off read from the data, not from the text of the source, unless noted: active = inhibition above about 30%; inconclusive = no clear call, values can overlap the other calls; inactive = below that.

SMILES | FPRL1 ligand | Jurkat autofluor | VLA-4 allo ag | FPR ligand | VLA-4 antagonist
Cc1csc(SCCn2c(N3CCCC3)nc3c2c(=O)[nH]c(=O)n3C)n1 | -1 | 1 | -1 | 0 | -11
CCOC(=O)Cn1c(=O)oc2cc(S(=O)(=O)NCc3ccccn3)ccc21 | -21 | 3.6* | ? | -18 | ?
COC(=O)C1=[N+]([O-])OC(C(=O)OC)C1c1c[nH]c2ccccc12 (stereo not given) | 77* | 1 | 6 | 35* | -4
CCC(=O)c1ccc(OCC(O)Cn2cnc3ccccc32)cc1 (stereo not given) | -2 | 3.2* | ? | -6 | ?
Nc1ccc(CN2CCN(c3ccc4ccccc4n3)CC2)cc1 | 3 | 1.1 | 4 | -3 | 3
O=c1c[n+]([O-])c2ccccc2n1OCc1c(F)cccc1F | 2 | 3.1* | ? | -5 | ?
C=CCN(C1CCCCC1)S(=O)(=O)c1ccc2c(c1)oc(=O)n2C | -11 | 2.4 | ? | -9 | ?
Cc1ccccc1Cn1c(=O)c2c(nc3n2CCN3Cc2ccco2)n(C)c1=O | 4 | 1.1 | 2 | 6 | 9
CC(C)(C)/C(O)=C(/C#N)c1nc2ccccc2[nH]1 | -9 | 1.4 | ? | 3 | ?
COc1cccc(NS(=O)(=O)c2ccc(Br)s2)c1 | ? | 2.9* | ? | ? | ?
COC(=O)c1ccc(C(=O)OC)c(NC(=O)c2oc(C)nc2C)c1 | 0 | 1.1 | -1 | -2 | -4
CCOc1ccc(S(=O)(=O)N2CCc3ccccc3C2)cc1 | -4 | 3.2* | ? | 3 | ?
CCCS(=O)(=O)N1CCCC(C(=O)NCCc2ccc(Cl)cc2)C1 (stereo not given) | -3 | 1.1 | -5 | -3 | -15
CC(C)=CC(=O)Nc1ccc(Br)cc1 | 3 | 1.1 | -3 | -5 | -10
CCOC(=O)Cn1c(=O)oc2cc(S(=O)(=O)N3CCCC(C(=O)OCC)C3)ccc21 (stereo not given) | -4 | 3.1* | ? | -10 | ?
C=CCn1c(SCCCC)nc(O)cc1=O | -6 | 1.1 | 1 | 56* | -28
CCSc1nc(O)c(C2OC(=O)c3c2ccc(OC)c3OC)c(=O)n1-c1ccccc1 (stereo not given) | 0 | 0.96 | -7 | 34* | 14
COc1ccc(OC)c(C(=O)c2nc3c(n2O)CCCCC3)c1 | 52* | 1.1 | -6 | 54* | 2
CCCCC1(Cc2ccc([N+](=O)[O-])cc2)C(=O)N(c2ccccc2)N(c2ccccc2)C1=O | . | . | 12 | . | 10
CCn1c(SCC(=O)N2CCOCC2)nc(O)cc1=O | 5 | 1 | 2 | 11 | -28
CCOc1ccccc1C1C(C#N)=C(N)Nc2onc(-c3ccccc3)c21 (stereo not given) | 20 | 1.1 | -8 | 20 | 51*
COc1ccccc1C1CC(c2ccc(Cl)cc2Cl)Nc2nc(N)nn21 (stereo not given) | -8 | 1 | 1 | -2 | 4
CCOC(=O)Cc1cc(=O)n2[nH]c(C)c(-c3ccc(OC)cc3)c2n1 | 1 | 1.1 | -2 | 44* | -8
Cc1cccn2c(=O)c3cc(C(=O)N4CCc5ccccc54)n(C)c3nc12 | -7 | 1.8 | ? | -1 | ?
COc1ccc(CNC(=O)C2CCN(S(=O)(=O)c3cccc4cccnc34)CC2)cc1 | 1 | 0.83 | ? | 3 | ?
SMILES | FPRL1 ligand | Jurkat autofluor | VLA-4 allo ag | FPR ligand | VLA-4 antagonist
COc1ccc(NC(=O)C2C(=O)N(CCO)C3(C)CC2c2ccccc2O3)cc1 (stereo not given) | 16 | 0.99 | -8 | 18 | 15
COc1cc2[nH]c(=O)n(CCCCCC(=O)N3CC=C(c4ccccc4)CC3)c(=O)c2cc1OC | . | 1.1 | -1 | . | 13
COc1ccccc1-c1c(C)oc2c(CN3CCN(CCO)CC3)c(O)ccc2c1=O | 1 | . | . | -7 | .
CCOC(=O)C1CCN(C(=O)C2CCN(S(=O)(=O)c3cc(Cl)ccc3Cl)CC2)CC1 | -1 | 1 | 0 | -16 | -32
COC(=O)C1(S(=O)(=O)c2cccc3nsnc23)CC1 | 84* | 1.2 | -2 | 33* | -2
CCCOc1ccc(C(CC(=O)O)NC(=O)c2ccc3c(c2)OCO3)cc1 (stereo not given) | 0 | 1 | -9 | -2 | 88*
COCCN1C(=O)C(O)=C(C(=O)c2ccco2)C1c1cccc(Oc2ccccc2)c1 (stereo not given) | -5 | . | . | 72* | .
CC(C)Cn1c(=O)c(C2=NS(=O)(=O)c3ccccc3N2)c(O)c2ccccc21 | -5 | 0.98 | -53 | 4 | 59*
CCOc1ccccc1N1CCN(c2nc3ccccc3nc2C(C#N)C(=O)OC)CC1 (stereo not given) | -8 | 1.5 | 3 | -4 | -24
CC(=O)c1ccc(OCC(O)CN2CCN(Cc3ccccc3)CC2)cc1 (stereo not given) | 7 | 0.97 | 5 | 2 | -23
COC(=O)c1ccc2c(c1)NC(=O)C(N1CCCCC1)S2 (stereo not given) | -2 | 1.1 | ? | -1 | ?
CCOC(=O)Cn1c(=O)oc2cc(S(=O)(=O)N3CCC(N4CCCCC4)CC3)ccc21 | -1 | 1.3 | 5 | -2 | 7
COc1ccc(CCN2C(=O)C(O)=C(C(=O)c3ccco3)C2c2cccs2)cc1OC (stereo not given) | 31* | . | . | 82* | .
CCOc1ccccc1N1CCN(c2nc(N)c(C#N)c(CC#N)c2C#N)CC1 | -6 | 5.2* | ? | 1 | ?
COc1ccc(C2CNC(=O)C2)cc1OC1CCCC1 (stereo not given) | 3 | 1 | -2 | -2 | -10
Cc1nc(SCC(=O)c2c[nH]c3ccccc23)n[nH]1 | -5 | 3.4* | ? | -3 | ?
Cc1nn(-c2ccccc2)c2sc(-c3n[nH]c(=S)o3)cc12 | -7 | 1 | 0 | -2 | -5
O=C1C(C23CC4CC(CC(C4)C2)C3)C(=O)N(c2ccccc2)N1c1ccccc1 | 1 | 1 | -6 | 73* | 41
Cc1ccc(NC(=O)C2C(=O)N(CCO)C3(C)CC2c2ccccc2O3)cc1 (stereo not given) | 40* | 0.96 | 0 | 31* | 19
CN1C2C=C3C(C#N)=C(N)C(C#N)(C#N)[C@@H](c4ccc(Cl)cc4)[C@@H]3C1CC2 (stereo not given in full) | 1 | 1.2 | 2 | -3 | ?
CCCN(CCC)CCCNS(=O)(=O)c1ccc2c(c1)oc(=O)n2C | -10 | 3.7* | ? | -12 | ?
COc1cccc2sc(Nc3nnc(-c4ccc(F)cc4)o3)nc12 | . | 1.1 | 0 | . | 90*
Cc1ccc(/C(O)=C2\C(=O)C(=O)N(c3cc(C)on3)C2c2cccc(Br)c2)cc1 (stereo not given) | 27 | . | . | 40* | .
CCOC(=O)C1CCN(C(=O)c2sc3nc(-c4ccccc4)cn3c2C)CC1 | -7 | 2.8* | ? | 1 | ?
O=C(c1ccc(Cl)cc1)N(Cc1cccs1)C1CCS(=O)(=O)C1 (stereo not given) | 46* | 1.1 | -4 | 28 | -18
Cc1cccc(-n2nnc(C(=O)NCc3ccccc3)c2N)c1 | -2 | 1.1 | 1 | -3 | -10
